Assay results reported in PubChem BioAssay AID588453 (National Center for Advancing Translational Sciences (NCATS), 2011).
About 4,000 (1%) of roughly 390,000 compounds were called active. Inconclusive results (about 4%) are left out. Only a selection was taken, and actives are over-represented in it overall. A number with no mark means an inactive call. Calls come from the whole dose curve; as a rule, active = well fitted inhibition curve with a large enough effect; inconclusive = small, poorly fitted or top-dose-only effect; inactive = no such curve, though single readings can be large or run the other way.

What follows are compounds tested against Thioredoxin reductase 1, cytoplasmic (Rattus norvegicus) (UniProt O89049) (assay: qHTS Assay for Inhibitors of Mammalian Selenoprotein Thioredoxin Reductase 1 (TrxR1): qHTS). Conditions: recombinant rTrxR1, NADPH fluorescence consumption, selenite substrate; series mostly up to 114 µM; activity change, negative = inhibition: at the top concentration.
From the text: The selenoprotein thioredoxin reductase (TrxR; EC 1.8.1.9) is a FAD containing homodimeric pyridine nucleotide-disulfide oxidoreductase with many cellular roles. Together with NADPH and its prime substrate thioredoxin (Trx), the enzyme forms the core of the Trx system. The mammalian Trx system exerts a wide spectrum of functions including redox regulation, antioxidant defense, regulation of transcription factors as well as support of cell growth and replication. Many of these functions involve the reduction of Trx, which may subsequently reduce a number of different substrates including ribonucleotide reductase, peroxiredoxins or NFkB. Mammalian TrxR itself also has a broad substrate specificity, reducing both protein and non-protein substrates, including low molecular weight compounds such as dehydroascorbate, lipoic acid, ubiquinone, and juglone. In addition, several drugs in clinical use for anticancer treatment are indeed known to target TrxR1.
This BioAssay is a validation of an NADPH fluorescence-based, dual-purpose qHTS rTrxR1 assay designed to find potential inhibitors and substrates of rTrxR1. For this particular BioAssay, actives are potential inhibitors. See related BioAssay for substrate data deposition.
NIH Molecular Libraries Probe Production Network [MLPCN]
NIH Chemical Genomics Center [NCGC]
Assay Provider: Elias Arner, Karolinska Institute
Assay protocol: 2 uL of reagents (buffer in column 4 as negative control and 90 nM rTrxR1 in columns 1-3 and 5-48) were dispensed into Greiner black solid-bottom 1,536-well assay plates, followed by 1 uL of NADPH (400 uM final concentration) to each well. The plates were centrifuged at 1000 rpm for 15 seconds and subsequently incubated for 5 min at room temperature (~22 deg C) to allow for rTrxR1 reduction. Compounds (23 nL) were then transferred via Kalypsys pin tool equipped with 1536-pin array (10 nL slotted pins, V&P Scientific, San Diego, CA). In addition, a duplicate 2-fold serial dilution of the control compounds auranofin, a known gold-based TrxR1 inhibitor, and juglone (5-hydroxy-1,4-naphthoquinone), a natural TrxR1 substrate, were pin-transferred to columns 2 and 3, respectively. After incubation for 15 min at room temperature (~22 deg C), 1 uL of selenite (400 uM final concentration) were dispensed to each well. The plate was immediately transferred to a ViewLux high-throughput CCD imager (PerkinElmer), wherein kinetic measurements of NADPH fluorescence (Ex 340 nm, Em 450 nm) were acquired (8 minute kinetic read, see Table 1). Read 1 was utilized to assess the capacity of a compound to serve as an rTrxR1 substrate, i.e. a decrease in NADPH fluorescence compared to the no-compound background is an indication of a substrate behavior for that particular compound. For inhibitory activity of a compound, delta values, computed as the difference in fluorescence intensity between the first and last reads of an 8-minute time kinetic window, were used. All reagents were diluted in an assay buffer consisting of 50 mM Tris-HCl, pH 7.5, 2 mM EDTA, and 0.01% Tween-20.
Throughout the screen, reagent bottle and all liquid lines were made light-tight to minimize reagent degradation. All screening operations were performed on a fully integrated robotic system (Kalypsys, San Diego, CA) containing one RX-130 and two RX-90 anthropomorphic robotic arms (Staubli, Duncan, SC). Library plates were screened starting from the lowest and proceeding to the highest concentration, and a 'double-pinning' step of the highest concentration was required to access higher concentrations of compounds. Vehicle-only plates, with DMSO being pin-transferred to the columns 5-48, were inserted uniformly at the beginning and the end of each library in order to monitor and record any shifts in the background, which can be affected by reagent dispensers or loss in enzyme activity over time. […]
% is set by controls: 0 for no effect and ±100 for the full control effect; potency is the fitted concentration of half-maximal effect.
Note: nearly all actives have a fitted effect of over 65% in size.

Sequence of Thioredoxin reductase 1, cytoplasmic (Rattus norvegicus) (O89049 whole entry, looked up): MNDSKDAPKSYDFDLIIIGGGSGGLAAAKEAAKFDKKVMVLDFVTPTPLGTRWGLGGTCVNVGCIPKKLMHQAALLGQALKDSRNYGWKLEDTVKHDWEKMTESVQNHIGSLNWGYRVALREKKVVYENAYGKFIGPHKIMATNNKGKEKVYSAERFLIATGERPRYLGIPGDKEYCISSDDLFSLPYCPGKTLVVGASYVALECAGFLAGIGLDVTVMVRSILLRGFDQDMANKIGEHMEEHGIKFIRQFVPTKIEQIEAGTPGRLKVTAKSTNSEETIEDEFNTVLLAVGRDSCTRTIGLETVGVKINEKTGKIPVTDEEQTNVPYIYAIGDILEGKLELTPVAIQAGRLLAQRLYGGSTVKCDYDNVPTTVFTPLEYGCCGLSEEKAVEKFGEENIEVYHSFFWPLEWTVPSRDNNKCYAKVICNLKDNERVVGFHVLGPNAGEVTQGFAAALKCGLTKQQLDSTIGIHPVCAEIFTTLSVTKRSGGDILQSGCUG

Row | Compound | activity change, negative = inhibition | Potency
1 | CCN(CC)/[N+]([O-])=N/OCOC(=O)Cc1c(C)n(C(=O)c2ccc(Cl)cc2)c2ccc(OC)cc12 | 13.3% [at 0.457 µM] | 
2 | Cc1ccc(C)n1-c1nnc(N2CCC(C(=O)NCc3ccc(F)cc3)CC2)s1 | -27.1% | 
3 | COc1ccc([N+](=O)[O-])cc1NC(=O)COC(=O)/C=C/c1ccco1 |  | inactive
4 | COc1cc2[nH]c(C)c(CCN3CCN(c4ccccc4)CC3)c2cc1OC | -33.1% | 
5 | Cc1ccc(-n2ncc3c(N4CCC(C(N)=O)CC4)ncnc32)cc1 | 10.5% [at 57.1 µM] | 
6 | O=C(c1cnn2c1NC(=C1CC1)C=C2C(F)F)N1CCc2ccccc2C1 | -19.6% | 
7 | O=C(Nc1cccnc1)c1cc2cc(Br)ccc2oc1=O | -6.18% [at 57.1 µM] | 
8 | C(=Nc1ccc(/C=C/c2ccnc3ccccc23)cc1)Nc1ccc(/C=C/c2ccnc3ccccc23)cc1 | -1.09% | 
9 | COc1cccc(-c2nc(CS(=O)(=O)CC(=O)N3CCN(c4cc(C)ccc4C)CC3)c(C)o2)c1 | -6.98% | 
10 | CCc1ccc(S(=O)(=O)c2nnn3c2nc(N2CCN(CC)CC2)c2sccc23)cc1 | 27.1% | 
11 | Cc1csc[n+]1CCC1CCCCC1 | 35.2% | 
12 | Cc1ccc(C(=O)NC(=S)Nc2ccc3[nH]c(=O)[nH]c3c2)cc1C | 2.89% [at 57.1 µM] | 
13 | Cc1ccc(/C=C/C(=O)Nc2ccc([N+](=O)[O-])c(NC(=O)/C=C/c3ccc(C)o3)c2)o1 |  | 25.1 µM (active)
14 | Cc1ccc(S(=O)(=O)c2nnn3c2nc(N2CCN(c4ccccc4F)CC2)c2cc(Cl)ccc23)cc1C | 20.5% | 
15 | CCOc1ccc(CNC(=O)c2cc(-c3ccc(Cl)s3)nc3ccccc23)cc1 | 35.6% | 
16 | COCCNC(=O)Nc1ccc2nc(-c3ccco3)c(-c3ccco3)nc2c1 |  | 3.16 µM (active)
17 | NNc1cccc(C=Cc2ccccc2)cc1=O |  | 17.8 µM (active)
18 | CCOC(=O)c1[nH]c(C)c(CCC(=O)N2CCN(c3ccccc3)CC2)c1C | 16% [at 57.1 µM] | 
19 | CC(C)(C)c1ccc(C(=O)C[n+]2cccc3cc(Cl)ccc32)cc1 | 6.36% | 
20 | O=C(CCl)N(Cc1cccc([N+](=O)[O-])c1)c1cccc(Cl)c1 |  | 7.94 µM (active)
21 | O=C(Nc1ccccc1)/C(=C\c1ccco1)NC(=O)c1ccco1 |  | 50.1 µM (active)
22 | CCc1nn(CC(=O)Nc2cc(C)cc(C)c2)c(=O)c2cc3sccc3n12 | 11.6% | 
23 | O=C(NCCc1ccccc1)c1ccc2c(c1)N(Cc1ccccc1)C(=O)c1ccccc1S2(=O)=O | 23.8% | 
24 | Cc1ccccc1N(C(=O)CNC(=O)c1cccs1)C(C(=O)NC1CCCC1)c1ccncc1 (stereo not drawn) | 14.1% | 

Row | Compound | activity change, negative = inhibition | Potency
25 | COc1ccc(C(CCN2CCOCC2)c2c(OC)cc(OC)c3c2OC(=O)CC3c2ccc(OC)cc2)cc1 (stereo not drawn) | 19.8% [at 57.1 µM] | 
26 | Cc1cccc(NC(=O)COC(=O)c2ccccc2OCc2cccc(Br)c2)c1 | 11.2% | 
27 | Cc1ccc(CCNC(=O)c2ccc3c(c2)N(Cc2cc(C)ccc2C)C(=O)c2ccccc2S3=O)cc1 (stereo not drawn) | 33.3% | 
28 | Cc1ccc(C)c(NC(=O)Cn2ccn(-c3ccc(F)cc3)c(=O)c2=O)c1 | 7.31% | 
29 | CCc1cc2c(cc3c(=O)n(CC(=O)NCCc4ccc(OC)c(OC)c4)ncn32)s1 | 5.4% | 
30 | Cc1cc(C)nc(S/C=C/C(=O)c2ccccc2)n1 |  | 1 µM (active)
31 | CCCCNc1ccc(-c2nc(-c3ccncc3)no2)cc1[N+](=O)[O-] | -3.02% | 
32 | Cc1nn(C)c2c1c(C(F)(F)F)cc(=O)n2C(C)C(=O)NCc1ccc(Cl)cc1 (stereo not drawn) | 2.18% [at 57.1 µM] | 
33 | Cc1ccc(C)c(OCC(=O)Nc2sc3c(c2C#N)CCCC3)c1C | -9.89% | 
34 | C/C=C(\C)C(=O)N1CC2(CC(c3cccc(NC(=O)CCCCC)c3)=NO2)C[C@@H]1C(N)=O (stereo partly drawn) | -4.01% [at 57.1 µM] | 
35 | C=CCN1C(=O)C(O)(CC(=O)c2ccc(Cl)cc2)c2ccccc21 (stereo not drawn) |  | 35.5 µM (active)
36 | O=C(OCc1cc(Cl)ccc1OC(F)F)c1cccnc1 | 19.4% | 
37 | CCN(c1ccc(Cl)cc1)S(=O)(=O)c1nnc(NC(=O)c2ccco2)s1 | 1.56% | 
38 | CN(CC(=O)Nc1ccccc1C(F)(F)F)C(=O)Cc1ccccc1F | 12.8% | 
39 | CCCC(NC(=O)c1ccco1)c1nc2ccccc2[nH]1 (stereo not drawn) | -19% | 
40 | CC(C)(C)OC(=O)N1CCC(c2c(C(=O)Nc3ccc4c(c3)OCO4)cnn2-c2ccccc2)CC1 | 8.02% [at 57.1 µM] | 
41 | CCOC(=O)c1c(C)oc2nc(C)nc(N(CC(C)C)CC(C)C)c12 | -7.59% | 
42 | CCOc1ccc(NC(=O)c2ncoc2-c2ccco2)cc1 | 7.87% [at 57.1 µM] | 
43 | COc1cc(C(=S)N2CCOCC2)cc(OC)c1OC(=O)c1ccc([N+](=O)[O-])cc1[N+](=O)[O-] | 7.04% [at 57.1 µM] | 
44 | CCCc1[nH]nc2c1C(c1ccc(Br)s1)C(C#N)=C(N)O2 (stereo not drawn) |  | 44.7 µM (active)
45 | Cc1ccc2ccc3c(c2n1)NS(=O)(=O)c1ccccc1-3 | -6.92% | 
46 | COc1ccc(-c2nc(S(=O)(=O)c3ccccc3)c(N3CCCCC3)o2)cc1 | -3.21% | 
47 | COc1ccc(CNC(=O)CC2Oc3ccc(C)cc3NC2=O)cc1 (stereo not drawn) | 5.11% | 
48 | Cc1cccc(-n2ccnc2SCC(=O)Nc2cc(C(F)(F)F)ccc2Cl)c1 | 24.2% [at 57.1 µM] | 
